Test results as given in PubChem BioAssay (Tox21).
Records with an inconclusive call do not appear. Entries that show only a call come without a potency. Unmarked numbers belong to inactive results. Activity calls are given as the source filed them. Calls follow the shape of the full dose curve.

test: qHTS assay for small molecules that induce genotoxicity in human embryonic kidney cells expressing luciferase-tagged ATAD5 - cell viability (AID 651634); details: HEK293T ATAD5-luc cells viability, CellTiter-Fluor, 15.5 h; series mostly up to 83.3 µM; activity, negative = cytotoxicity: at the top concentration; also: nearly all actives have a fitted effect of over 25% in size
From the text: National Center for Advancing Translational Sciences [NCATS]
NIH Chemical Genomics Center [NCGC]
U.S. Environmental Protection Agency [EPA]
National Institutes of Environmental Health Sciences [NIEHS]
National Toxicology Program [NTP]
U.S. Food and Drug Administration [FDA]
Enhanced Level of Genome Instability Gene 1 (ELG1; human ATAD5) protein levels increase in response to various types of DNA damage. Using a luciferase reporter-gene tagged with ElG1, a cell-based assay [developed by Kyungjae Myung, NHGRI, NIH] was used to measure the induction of ATAD5 in human embryonic kidney cells (HEK293T). So, increase in luciferase activity can be used to identify the compounds that cause genetic stress. In addition to genotoxicity, these cells were also used to test for cytotoxicity by measuring the protease activity within live cells.
Tox21 Assay Protocol Summary:
For cytotoxicity screening, 2,000 cells in 5 uL/well were dispensed into white, solid-bottom 1536-well plates using a Multidrop Combi (Thermo Scientific) dispenser. Following transfer of 23 nL compound or DMSO vehicle by a pin tool, the plates were incubated 15.5 hr at 37C and 5% CO2. 1 ul CellTiter-Fluor reagent (Promega, Madison, WI) was then added to each plate and following 30 min incubation at 37C, fluorescence intensity was quantified on a ViewLux CCD-based plate reader.
Potency is read from the fitted curve at half-maximal effect.

SMILES | Potency | activity, negative = cytotoxicity [%]
CC(=O)OC(C)C | inactive | 
CCCOCCO | inactive | 
CC(C)[C@@H]1CC[C@@H](C)CC1=O | inactive | 
CC/C=C\C/C=C\C/C=C\CCCCCCCC(=O)O | inactive | 
CC(C)(C)c1cccc(C(C)(C)C)c1O | inactive | 
C=C[C@@]1(C)CC(=O)[C@]2(O)[C@@]3(C)[C@@H](O)CCC(C)(C)[C@@H]3[C@H](O)[C@H](OC(C)=O)[C@@]2(C)O1 |  | -2.19
O=[Se](O)O | 687 nM (active) | 
Cc1ccc2c(c1)C(=O)OC2=O | inactive | 
CC1(C)C(C=C(Cl)Cl)C1C(=O)OCc1cccc(Oc2ccccc2)c1 (stereo not given) | inactive | 
OC[C@@H](O)[C@@H](O[C@@H]1O[C@H](CO)[C@H](O)[C@H](O)[C@H]1O)[C@H](O)[C@@H](O)CO | inactive | 
CC(C)=CCO | inactive | 
CC(=O)O[C@]1(C(C)=O)CC[C@H]2[C@@H]3C=C(Cl)C4=CC(=O)CC[C@]4(C)[C@H]3CC[C@@]21C | inactive | 
CC1(C)O[C@@H]2C[C@H]3[C@@H]4C[C@H](F)C5=CC(=O)C=C[C@]5(C)[C@@]4(F)[C@@H](O)C[C@]3(C)[C@]2(C(=O)CO)O1 | inactive | 
CCOC(=O)C(C)Oc1ccc(Oc2cnc3cc(Cl)ccc3n2)cc1 (stereo not given) | inactive | 
CN1CCOCC1 | inactive | 
C=C1C[C@H]2[C@@H]3C=C(C)C4=CC(=O)CC[C@]4(C)[C@H]3CC[C@]2(C)[C@@]1(OC(C)=O)C(C)=O | inactive | 
COC(=O)c1ccc(C)cc1 | inactive | 
O=C(O)CCCCCCCCCCCC(=O)O | inactive | 
CN(C)/N=N/c1nc[nH]c1C(N)=O | inactive | 
Cc1ccc(S(=O)(=O)NCl)cc1 | inactive | 

SMILES | Potency | activity, negative = cytotoxicity [%]
COCCOCCOCCO | inactive | 
COC(=O)C(C)Oc1ccc(Oc2ncc(C(F)(F)F)cc2Cl)cc1 (stereo not given) | inactive | 
CCCCCCCCCCCCCO | inactive | 
Cc1cccc(Nc2ccccc2C(=O)O)c1C | inactive | 
CCc1cccc2c3c([nH]c12)C(CC)(CC(=O)O)OCC3 (stereo not given) | inactive | 
NC[C@H](O)c1ccc(O)c(O)c1 | inactive | 
CCCCCC1C(=O)CCC1CC(=O)OC (stereo not given) | inactive | 
CCCCCCCC/C=C\CCCCCCCC(=O)O | inactive | 
CCC/C=C/C=O | inactive | 
Nc1ccc(N)c(Cl)c1 | inactive | 
[O-]/[N+](=N\O)c1ccccc1 | inactive | 
CCCCCCOCCOCCO | inactive | 
C=CCCCCCCCCCC | inactive | 
C=CN1CCCC1=O | inactive | 
c1ccc2cc3ccccc3cc2c1 | inactive | 
CN(C)C | inactive | 
O=S1(=O)CCCO1 | inactive | 
COc1ccc2nc(N)sc2c1 | inactive | 
CCCCCCCCCCC(CO)CCCCCCCC (stereo not given) | inactive | 
CCCN1C=CN(C)C1 | inactive | 
